Bioassay records deposited in PubChem by several laboratories.
Only some compounds are listed: those with a hit (about 3.6% of all), similar ones and a draw of the others.
bCat KO growth: primary screen for growth suppressors in beta-catenin knockout HCT116 cells (colon tumor, human); HCT116 beta-catenin knockout viability, CellTiter-Glo, 60 h; stronger effect = lower value; viability, % at 10 µM; hit rate 1.5% among 140,000;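 active means viability at or under a set limit, the compound median less 4 SD, cut at about 6% in these data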
hDAT+cocaine: changed hDAT dopamine uptake under cocaine IC80, either direction, primary screen, cocaine antagonist project, cell-based, LLC-PK1 hDAT, [14C]-dopamine uptake, MLSMR; Sodium-dependent dopamine transporter (Homo sapiens), Q01959; LLC-PK1 hDAT cells, [14C]-dopamine uptake with cocaine IC80; actives deviate in either direction; B-score at 10 µM; hit rate 1.3% among 110,000; AID 449768, 2010;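 active means Z score or B-score, a plate-position-corrected score, falls beyond the plate's 99.7% confidence bounds, in either direction; inactive means both scores lie inside the 99.7% bounds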
Target sequence (Q01959 whole entry, looked up): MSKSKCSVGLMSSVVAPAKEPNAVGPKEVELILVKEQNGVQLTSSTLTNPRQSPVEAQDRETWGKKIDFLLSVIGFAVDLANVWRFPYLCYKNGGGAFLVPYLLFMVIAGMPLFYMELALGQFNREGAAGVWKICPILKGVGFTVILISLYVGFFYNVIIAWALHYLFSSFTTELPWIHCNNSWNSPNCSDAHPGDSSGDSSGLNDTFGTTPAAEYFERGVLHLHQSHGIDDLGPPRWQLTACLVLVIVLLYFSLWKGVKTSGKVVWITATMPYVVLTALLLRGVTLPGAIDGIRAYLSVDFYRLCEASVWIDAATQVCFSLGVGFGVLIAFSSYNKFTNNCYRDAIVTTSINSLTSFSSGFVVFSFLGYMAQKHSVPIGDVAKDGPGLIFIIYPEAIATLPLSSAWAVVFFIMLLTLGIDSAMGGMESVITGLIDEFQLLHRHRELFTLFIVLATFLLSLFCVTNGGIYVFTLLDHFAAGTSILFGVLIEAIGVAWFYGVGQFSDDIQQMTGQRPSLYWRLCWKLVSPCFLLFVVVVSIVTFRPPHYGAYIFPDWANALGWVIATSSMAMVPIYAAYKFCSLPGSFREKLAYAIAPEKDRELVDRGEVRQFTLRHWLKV
WT yeast gro inh: growth inhibition of WT strain, primary screen, mitochondrial fusion inhibitor project, WT and mutant strains, chemical genetic; mitochondrial fusion phenotypic screen; inhibition, % at 10 µM; hit rate 2.1% among 190,000; AID 1362, 2008; in the data active means inhibition above about 58%; tested in S. cerevisiae
PTEN del growth: growth suppression of PTEN-null HCT116, primary screen, cell-based, CellTiter-Glo; viability, % at 10 µM; HCT116 PTEN-null viability, 60 h; stronger effect = lower value; AID 827, 2007; hit rate 1.2% among 140,000;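 active means viability at or below a set limit, 4 SD under the median of all tested compounds, cut at about 3.7% in these data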;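 further: PTEN knockout HCT116 line with beta catenin targeted HCT116 as companion control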
A number is an active result; n = inactive; x = not tested or not shown.

SMILES	bCat KO growth	hDAT+cocaine	WT yeast gro inh	PTEN del growth
O=C(NC(=S)Nc1ccccc1N1CCCCC1)c1ccccc1	x	x	67.0	x
Cc1ccc(Cn2c(CCNc3nc(-c4ccc(Cl)c([N+](=O)[O-])c4)cs3)nc3cc(C(=O)NCCCO)ccc32)cc1	x	n	x	x
O=C1NCCc2c1[nH]c1c(Cl)ccc(Cl)c21	n	n	89	n
COC(=O)c1ccc(NC(=O)Cn2nc(-c3ccncc3)nc2SCC(=O)Nc2nccs2)cc1	n	n	n	n
O=C(O)c1cc(-c2ccc(/C=C3/SC(=S)N(Cc4ccccc4)C3=O)o2)ccc1Cl	x	x	59.9	x
O=S(=O)(Nc1cc2nc3ccccc3nc2n1Cc1ccccc1)c1ccc(Cl)cc1	n	x	n	n
Cc1cccc2cc(CN(Cc3ccco3)C(=O)NC3CCCCC3)c(=O)[nH]c12	n	2.4	n	n
CCO[C@H]1OC(C(=O)N2CCOCC2)=C[C@@H](C2CC2)[C@@H]1CCCO	x	n	n	x
CCC(OC(C)=O)c1cc2c(cc1[N+](=O)[O-])OCCO2 (centres undefined)	x	x	n	x
O=C(NC1=NCCS1)c1cc(-c2cccnc2)nc2ccccc12	x	x	n	x
O=C(NC1CCCCC1)C(c1cccnc1)N(C(=O)CCl)c1ccc(F)cc1 (centres undefined)	4.2	x	n	3.0
C=CCc1c(C)[nH]c2c(OC)cccc2c1=S	x	x	67	x
N#Cc1c(Cl)nsc1NN	x	x	n	x
c1ccc(-c2nnc(CSc3ccc4c(c3)OCCO4)o2)cc1	x	x	n	x
Cc1ccccc1OCCSCc1nc2ccccc2[nH]1	n	x	75	n
CCOC(=O)/C(=N/Nc1ccc(C)cc1)S(=O)(=O)c1ccc(Cl)cc1	n	n	n	n
Clc1cccc(Cl)c1CNc1ccc(N2CCCC2)cc1	x	x	n	x
Cc1ccccc1NC(=O)c1ccc2c(c1)OCCO2	n	n	n	1.9
CCCn1nnc(NC(=O)c2ccc(-c3cccc(Cl)c3)o2)n1	n	n	74	n
CCCNC(=S)Nc1ccc(Br)cc1	n	n	n	n
COCCNC(=O)Nc1ccc(F)cc1	x	x	n	x
COc1ccccc1N(C)S(=O)(=O)c1ccc(C(=O)OCC(=O)c2c[nH]c3ccccc23)cc1	n	x	n	n
O=C(O)Cc1coc(-c2ccc(F)cc2)n1	n	-8.5	n	n
CCOC(=S)SCC(=O)Nc1nc(-c2ccccc2)cs1	n	x	80	n
Oc1c(C=Nc2cccc3cccnc23)sc2ccccc12	3.0	n	n	3.8
SMILES	bCat KO growth	hDAT+cocaine	WT yeast gro inh	PTEN del growth
COc1ccc(-c2csc(NC(=O)C3COc4ccccc4O3)n2)cc1OC (centres undefined)	x	n	65	x
CC(C)(C)NC(=O)C(c1ccco1)N(C(=O)Cn1nnc(-c2ccc(F)cc2)n1)c1ccccc1F (centres undefined)	n	n	63	n
CCC(Sc1nc2cc3c(cc2c(=O)n1Cc1ccco1)OCO3)C(=O)Nc1ccccc1OC (centres undefined)	n	n	n	n
CC(c1ccccc1)C1C(C#N)=C(N)OC2=C1C(=O)CC(C)(C)C2 (centres undefined)	n	2.76	n	n
O=S(=O)(c1ccc(Br)s1)N1CCN(Cc2ccc3c(c2)OCO3)CC1	n	n	61.0	n
O=C(CSc1nnc(SCc2cccc3ccccc23)s1)N=Nc1c(O)[nH]c2ccccc12	4.3	x	n	1.0
Cc1ccc(NNC(=O)C(=O)N2CCCCC2)cc1	n	x	64.4	n
COc1ccc(CCNC(=S)N2CCC(Cc3ccccc3)CC2)cc1OC	x	x	n	x
COC(=O)c1cc(NC(=O)c2ccc(Cn3cc(Cl)cn3)o2)cc(C(=O)OC)c1	n	n	n	n
Cc1ccc(C(=O)Nc2nc(C)c(C(=O)Nc3ccc4c(c3)CCC4)s2)cc1	n	x	n	n
Cc1cc(/C=N/n2cnnc2)c(C)n1-c1ccc(OCc2ccc(F)cc2)cc1	n	n	62.1	n
Clc1cc(Cl)cc(C2=NCCC(c3ccccc3)O2)c1 (centres undefined)	n	x	75.0	n
O=C(Nc1ccc(Cl)c([N+](=O)[O-])c1)ONC1=NCCCCC1	x	x	n	x
Cc1nn(-c2ccccc2)c(C)c1/C=N/NC(=O)CSc1nc2ccccc2c(=O)n1-c1ccc(Br)cc1	1.1	n	n	1.1
Cc1ccc(C)c(N2CCN(C(=S)Nc3ccc4nc(N5CCN(C)CC5)cc(C)c4c3)CC2)c1	x	x	71.8	x
COc1ccc(C2CCCN2C(=O)c2cccs2)cc1 (centres undefined)	n	n	n	n
CC(C)COc1ccc(CNC(=S)NCc2ccccc2)cc1	n	n	69.3	n
O=C(Nc1ccccc1F)c1ccc([N+](=O)[O-])s1	x	x	n	x
